Compound activity from PubChem.
ELG1 DNA repair: inhibitors of ELG1-dependent DNA repair in HEK293T cells. HEK293T ELG1-luciferase reporter, luminescence, 16 h; DNA damage induced by 5-fluorouridine. Potency, µM (titrated, usually from 46.1 µM), hits mostly inhibitors. 330,000 tested, 2.3% active. AID 504467; further: nearly all actives have a fitted effect of over 55% in size
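Quantitative HTS, concentration-response format. 2,000 cells/well co-treated with 5-fluorouridine and compound, 16 hr in 5% CO2 at 37 °C; ONE-Glo luminescence read after 30 min.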
DT40 TDP1 CPT: growth inhibition of DT40 Tdp1-/-;hTDP1 cells with camptothecin (screen for TDP1 inhibitors); chicken DT40 Tdp1-/-;hTDP1 cells + 20 nM CPT, ATP luminescence, 48 h; 420,000 tested, 12% active; Potency, µM (highest dose often 46.2 µM), usual class: inhibitors; AID 686979; further: nearly all actives have a fitted effect of over 55% in size
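Cell growth measured by CellTiter-Glo luminescence after a minimum 48 h, 37 C compound exposure with 20 nM CPT in Tdp1-knockout DT40 cells stably expressing hTDP1, seeded 400/well; qHTS titration format.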
HT1080 IDH1KD tx: kills HT-1080 cells with IDH1 knockdown; Potency, µM (highest dose often 46.1 µM), most hits filed as cytotoxic; 360,000 tested, 2% active; AID 686971; HT-1080 IDH1 knockdown viability, ATP luminescence, 48 h
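Viability of IDH1-knockdown HT-1080 fibrosarcoma cells was assessed by CellTiter-Glo after 48 h at 37 °C with titrated compound; concentration-effect curves were classified by fit quality and response size.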
IL1B secr inh: inflammasome signaling inhibition, IL-1 beta readout | 360,000 tested, 4.7% active | AID 743279 | THP-1 LPS/ATP IL-1B secretion, AlphaLISA, 16 h; hits give low values | activity change, % at 57.5 µM; in the data active means activity change below about -50%; inconclusive means mostly about -30% to -49%
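Secreted IL-1B measured by AlphaLISA bead assay after 16 h compound exposure of THP-1 cells; compounds (final up to 57.5 uM) added 1 h before LPS (250 ng/mL) and ATP (1.25 mM) stimulation; lower signal means less secretion.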
TDP1 cell noCPT: qHTS for Inhibitors of human tyrosyl-DNA phosphodiesterase 1 (TDP1): qHTS in cells in absence of CPT; 420,000 tested, 15% active; DT40 Tdp1-/- hTDP1 cells, no CPT, ATP luminescence, 48 h; Potency, µM (top dose mostly 46.2 µM), hits mostly inhibitors; further: nearly all actives have a fitted effect of over 55% in size
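Growth kinetics read by CellTiter-Glo luminescence after ≥48 hr at 37 °C. Cells: DT40 Tdp1-/- stably carrying human TDP1, 400 per well, compound exposure in the absence of CPT (DMSO vehicle).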
HT1080NT lethal: kills 2HG-producing HT-1080-NT fibrosarcoma cells; HT-1080-NT fibrosarcoma viability, CellTiter-Glo ATP luminescence, 48 h; Potency, µM (top dose mostly 46.1 µM), actives largely listed as cytotoxic; 360,000 tested, 1.6% active; AID 686970;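 further: NT is the 2HG producing partner of a matched IDH1 knockdown line; nearly all actives have a fitted effect of over 55% in size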
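Fibrosarcoma NT cells, 750 per well in 5% FBS RPMI, were exposed to compound for 48 hours. Viability: CellTiter-Glo luminescence.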
Numbers stand for hits; 0 = inactive; ? = inconclusive; - = no result shown. Shown are actives, neighbours in structure and some others; about 19% of the full set was active somewhere. Unless noted, the call rests on the fitted dose curve; in most records, active means well fitted curve in the direction sought with a large enough effect; inconclusive means small, poorly fitted or top-dose-only effect, or another doubt; inactive means no such curve, though single readings can be large; an effect the other way counts as inactive or inconclusive.

SMILES	ELG1 DNA repair	DT40 TDP1 CPT	HT1080 IDH1KD tx	IL1B secr inh	TDP1 cell noCPT	HT1080NT lethal
COc1ccc(C(N)c2csc(Nc3ccc(S(C)(=O)=O)cc3)n2)cc1 (centres undefined)	-	23.1µM	0	0	?	0
COCCn1c(N)c(N(Cc2ccccc2)C(=O)COc2ccccc2F)c(=O)[nH]c1=O	0	0	0	0	0	0
Cc1ccc(Cn2nnc(C(=O)Nc3cc(C)ccc3C)c2N)cc1	0	?	0	0	0	0
O=C(Nc1ccc2c(c1)OCCO2)c1cc(-c2ccccc2)nc2ccccc12	?	?	0	0	23.1µM	0
COc1ccc(S(=O)(=O)NCCc2c(C)nn(C)c2Oc2ccccc2)cc1	0	?	0	0	23µM	0
O=C(CSc1nnc(-c2ccncc2)o1)N1CCc2ccccc2C1	0	0	0	0	0	0
O=C(COC(=O)CC1CC2CCC1C2)Nc1cc([N+](=O)[O-])ccc1F (centres undefined)	0	0	0	-54	0	0
CN(C)S(=O)(=O)c1cccc(NC(=O)/C=C/c2ccc(S(=O)(=O)N3CCOCC3)cc2)c1	23.1µM	14.6µM	0	0	18.4µM	0
C(=Nc1ccc(/C=C/c2ccnc3ccccc23)cc1)c1ccc2c(c1)OCO2	-	?	-	-	18µM	-
N#Cc1ccc(-c2nc3ccc(Br)cn3c2Cc2cccc(Cl)c2)cc1	-	?	0	0	20.6µM	0
CCCC(=O)Nc1ccc(S(=O)(=O)N2CCCC2)cc1	0	0	0	0	0	0
COc1ccc(C(C(=O)NC2CCCCC2)N(C(=O)CCl)c2ccc(C)cc2)cc1 (centres undefined)	?	1.8µM	1.2µM	-106	1.6µM	0.82µM
Cc1ccc(C(=O)NCC(=O)OCc2cc(=O)n3ccsc3n2)cc1	-	0	-	-	0	-
COc1cc(C)ccc1OCCSc1nc2ccc(NC(=O)c3ccc(F)cc3)cc2s1	-	?	-	-	8.2µM	-
Cc1c(C(=O)OCCOc2ccccc2)[nH]c2c1C(=O)CCC2	?	14.6µM	0	?	23.1µM	0
CC(=O)N(C)c1ccc(NC(=O)/C=C/c2ccccc2Cl)cc1	?	?	0	0	13µM	0
COc1ccc(CCN(Cc2cc3cc(C)cc(C)c3nc2Cl)C(=O)C2CC2)cc1	?	?	?	-69	16µM	?
COC(=O)CCCn1cc(CN2CC(N3CCCC3)CS2(=O)=O)nn1 (centres undefined)	-	0	0	0	0	0
O=C(O)c1cn(Cc2ccccc2)nc1-c1cccnc1	0	0	0	0	0	0
CC(=O)c1ccc(C(C)(C)c2ccc(C(C)=O)s2)s1	?	?	0	0	23µM	0
COc1ccccc1NC(=O)c1sc2nc(C)cc(C)c2c1N	-	0	0	0	0	0
NC(=O)/C=C\c1cn(-c2ccccc2)nc1-c1ccc2c(c1)OCCO2	16.4µM	?	0	-59.9	?	0
CN(C)c1ccc(Nc2ccc([N+](=O)[O-])cn2)cc1	?	0	0	0	?	0
COc1ccc(C(=O)N2CCN(c3cccc(Cl)c3)CC2)c(OC)c1	0	16µM	?	0	12µM	15µM
O=C(CSc1nnc(SCc2ccc(Cl)cc2)s1)N/N=C/c1c(Cl)cccc1Cl	0	?	?	0	26µM	?
SMILES	ELG1 DNA repair	DT40 TDP1 CPT	HT1080 IDH1KD tx	IL1B secr inh	TDP1 cell noCPT	HT1080NT lethal
CCN(CC)CCOC(=O)c1ccc(N/C=C(/C#N)c2nc(-c3ccc4c(c3)OCO4)cs2)cc1	0	3.66µM	0	0	5.17µM	0
CCCCC(=O)N(C)c1c(CC)nc2c(OCC=C(C)C)cccn12	-	?	?	0	21µM	?
CC(C)c1ccc(NC(=O)c2cccn2-c2nnc(N3CCCCC3)s2)cc1	-	18µM	-	-	?	-
Cc1ccc(C)c(N2CCN(c3nc4ccc(C)cc4nc3-n3nc(C)cc3C)CC2)c1	-	0	-	-	0	-
O=C(O)/C=C/C(=O)NCCCc1ccccc1	0	?	0	0	?	0
COc1ccc(NC(=O)c2cc3nc(-c4ccc(Cl)c(Cl)c4)cc(C(F)(F)F)n3n2)c(OC)c1	-	0	-	-	0	-
CCCCN(C(=O)Cc1ccc(S(=O)(=O)N2CCOCC2)s1)c1c(N)n(CC(C)C)c(=O)[nH]c1=O	0	0	0	0	0	0
c1ccc(C[n+]2csc3ccccc32)cc1	0	1µM	?	-53	1µM	?
N#Cc1ccccc1NC(=O)CSc1nnc(-c2ccncc2)o1	0	0	0	0	0	0
CC(=O)c1cccc(NC(=O)c2cc(S(=O)(=O)N3CCCCC3)ccc2N2CCOCC2)c1	-	?	0	0	?	0
COc1cnc(-c2ccccn2)nc1Sc1ccccc1Cl	?	1.5µM	0	0	1µM	?
O=c1oc2ccc3ccccc3c2cc1-c1nnc(Nc2ccc(Cl)cc2Cl)s1	-	0	-	-	0	-
Cc1ccc(S(=O)(=O)N(C)C[C@@H]2Oc3ccc(NC(=O)Nc4cccc5ccccc45)cc3C(=O)N([C@H](C)CO)C[C@H]2C)cc1	?	?	0	0	23µM	0
COc1ccc(NC(=O)c2nc(SCc3ccc(F)cc3)ncc2Cl)cc1	-	0	-	-	?	-
Cc1ccc(C)c(S(=O)(=O)/N=C2\C=C(NS(=O)(=O)c3ccccc3)C(=O)c3ccccc32)c1	23.1µM	16.4µM	0	0	16.4µM	0
CC(C)Cc1nc2ccccc2[nH]1	0	0	0	0	0	0
CN(C)c1ccc(CNC(=O)c2cccn2-c2nnc(N3CCCCC3)s2)cc1	-	18µM	-	-	16µM	-
Cc1ccccc1-c1nnc(SCC(=O)N2CCCC2)o1	?	0	0	0	0	0
COc1cccc(/C=N/Nc2nc3ccccc3n3cnnc23)c1O	8.2µM	5.8µM	?	-112	5.8µM	0
COCCCN(C(=S)Nc1cc(Cl)cc(Cl)c1)C(C)c1ccncc1 (centres undefined)	0	?	0	-68.1	?	0
CCc1ccccc1N(c1nc(-c2ccc(OC)c(OC)c2)no1)c1nc(-c2ccc(OC)c(OC)c2)no1	-	0	-	-	0	-
CC(=O)Nc1ccc(S(=O)(=O)NCCC(=O)N2CCN(C(c3ccccc3)c3ccccc3)CC2)cc1	0	?	0	?	16µM	0
Cc1[nH][nH]c(=O)c1C=NCc1ccc(Cl)cc1	0	0	0	0	0	0
Cc1ccc(-c2c[n+](Cc3ccc(Cl)c(Cl)c3)c3n2CCC3)cc1	21µM	0.58µM	?	-79	0.52µM	?
COc1cccc(-c2nc(-c3ccc(NC(=O)c4ccncc4)cc3)no2)c1	0	9.2µM	0	0	10µM	0
Cc1ccccc1-c1nc(CS(=O)(=O)CC(=O)N2CCOCC2)c(C)o1	0	0	0	0	0	0
